Sampled rows, rich in hits. Any-hit rate of the full collection: about 9.3%.
HCMV antiviral: qHTS Assay for inhibitors of the human cytomegalovirus (HCMV); 410,000 tested, 4.5% active; HFF cells, HCMV-luciferase reporter, 72 h; active compounds read low; AID 1259415, 2018; activity change, negative = inhibition, % at 57.5 µM; in the data active = activity change below about -60%; inconclusive = no clear call, values can overlap the other calls; inactive = above about -39%
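Cell-based, HFFs, 1000 cells/well, 16 h 37C; cpds in DMSO + HCMV-luc, MOI 1 PFU/cell; 72 h 37C; OneGlo luminescence after 5 min RT; norm. to buffer vs Salinomycin 10uM.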
HCV inhibitor: qHTS Assay for Inhibitors of Hepatitis C Virus (HCV); Huh7.5.1 HCVcc-Cre infection, luciferase reporter, 44 h; Potency, µM (titrated, usually from 41.8 µM), inactives show top-dose activity change, negative = inhibition, actives largely listed as inhibitors; 340,000 tested, 3.4% active; also: potency is read from the fitted curve at half-maximal effect
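Whole-lifecycle infectious HCVcc-Cre system; cells 1,000/well, compound then virus (~0.5 moi) added 4 h after plating, 44 h culture. Luciferase read 15 sec following 15 min substrate incubation, room temp.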
Sm TGR inh: qHTS Assay for the Inhibitors of Schistosoma Mansoni Peroxiredoxins. Schistosoma mansoni thioredoxin glutathione reductase (TGR), Q962Y6. purified TGR, DTNB reduction, TNB absorbance 405 nm. Potency, µM (titrated, usually from 114 µM), for the others: top-dose activity change, negative = inhibition, usual class: inhibitors. 360,000 tested, 3% active. AID 485364, 2010; also: potency is read from the fitted curve at half-maximal effect; nearly all actives have a fitted effect of over 60% in size
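TGR 20 nM + NADPH 100 uM (dispensed conc.), cpd preinc 15 min RT; start with NADPH (500 uM addition) then DTNB (15 mM addition). Kinetic TNB absorbance, 405 nm filter. Four-parameter Hill fit across titration.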
Vaccinia Venus: qHTS for Stage-Specific Inhibitors of Vaccinia Orthopoxvirus: Venus Reporter Primary qHTS; Vaccinia virus Venus reporter expression, fluorescence; Potency, µM (doses to about 36.5 µM), inactives show at the highest dose activity change, negative = inhibition, most hits filed as inhibitors; 330,000 tested, 0.46% active; calls by dose curve; tested in A549 cells; also: potency is read from the fitted curve at half-maximal effect; nearly all actives have a fitted effect of over 30% in size
Vaccinia mCherry: qHTS for Stage-Specific Inhibitors of Vaccinia Orthopoxvirus: mCherry Reporter Primary qHTS; Potency, µM (titrated, usually from 36.5 µM), for the others: at the top dose activity change, negative = inhibition, actives largely listed as inhibitors; 310,000 tested, 0.63% active; Vaccinia virus mCherry reporter infection, fluorescence; calls by dose curve; tested in A549 cells; also: potency is read from the fitted curve at half-maximal effect; nearly all actives have a fitted effect of over 35% in size
FMDV antiviral: High Throughput Screening for Foot and Mouth Disease Virus Antivirals; FMDV antiviral cell-based qHTS; Potency, µM (titrated, usually from 57.9 µM), without a hit: at the highest dose activity change, negative = inhibition, usual class: inhibitors; 410,000 tested, 1.2% active; AID 1159524, 2015; calls by dose curve; tested in HEK293T cells; also: read-out not given here; potency is read from the fitted curve at half-maximal effect; nearly all actives have a fitted effect of over 45% in size
* hit, by the source's call; i = inactive; ? = inconclusive; / = no result shown; [ ] = remark or other dose. Unless noted, calls follow the shape of the dose curve; as a rule, active = well fitted curve in the direction sought with a large enough effect; inconclusive = small, poorly fitted or top-dose-only effect, or another doubt; inactive = no such curve, though single readings can be large; an effect the other way counts as inactive or inconclusive. % is scaled to controls: 0 for no effect and ±100 for the full control effect.

SMILES	HCMV antiviral	HCV inhibitor	Sm TGR inh	Vaccinia Venus	Vaccinia mCherry	FMDV antiviral
CCOC(=O)[C@]12Cc3cc(C)ccc3[C@H]1N(Cc1ccccc1)C(=O)c1cc(OC)ccc12	-34.6	/	/	?	-28.2%	?
O=C(Nc1ccc(CN2CCCCC2)cc1)Nc1ccc(Br)cc1Cl	-61.7*	15.8µM*	7.7%	-26.2%	-2.9%	-10.5%
COc1ccc(-c2nc3n(c(=O)c2C#N)CCCS3)cc1	-18.1	?	0.4%	-10.6%	/	16.1%
CCCN1C(=O)C(NC(C)=O)c2ccccc21 (stereo unspecified)	42.0	6.0%	6.4%	/	/	15.0%
COc1cc(OC)cc(C(=O)O/N=C(\N)c2cccc(C)c2)c1	46.2	11.2µM*	-7.2%	/	/	25.5%
C[n+]1ccccc1/C=C/c1ccc2ncccc2c1	48.9	-29.6%	-35.9%	/	/	?
N#C/C(=C\c1ccccc1C(=O)O)c1nc2ccccc2[nH]1	58.4	-7.2%	-3.6%	-13.2%	-10.2%	12.0%
Cc1ccc(S(=O)(=O)N2CCN(CC(=O)NC3CCCc4ccccc43)CC2)cc1C (stereo unspecified)	25.7	31.6µM*	-13.0%	-5.4%	-22.5%	?
Cc1cccc(C)c1OCC(O)CN1CCc2ccccc2C1 (stereo unspecified)	-3.2	12.6µM*	/	-3.5%	-10.3%	-2.3%
COc1ccccc1CNC(=O)C/C(C)=N/NC(=O)Cc1ccccc1	-6.5	-2.2%	-28.3%	/	/	16.8%
C=CS(=O)(=O)N(Cc1ccccc1)[C@H](CO)CC(C)C	0.6	18.8%	/	1.12µM*	?	-29.9%
O=C(NCc1ccccc1)C1(CC2CC(c3ccccc3)=NO2)CCNCC1 (stereo unspecified)	-25.6	?	50.1µM*	-16.6%	19.5%	-20.3%
O=c1c2c3c(sc2n(CCN2CCCC2)c(=O)n1Cc1ccco1)CCCCC3	-21.2	10µM*	0.1%	/	/	-3.7%
O=c1cc(C(F)(F)F)[nH]c2c(C(F)(F)F)cccc12	/	-27.7%	-1.3%	12.6µM*	?	?
COc1cc2c(cc1OC)C(c1ccccc1)N(C(=O)CSCC(=O)O)CC2 (stereo unspecified)	-3.2	6.6%	-30.8%	/	/	-15.1%
CN(CC(=O)Nc1ccccc1Br)C(=O)c1cccc([N+](=O)[O-])c1	-17.8	-1.0%	-11.4%	-2.2%	-16.4%	-2.0%
O=C(N/N=C/c1ccc([N+](=O)[O-])o1)c1ccc2c(c1)OCO2	-96.5*	?	?	/	/	-25.0%
O=C(CCn1c(=O)[nH]c2ccsc2c1=O)N1CCN(c2cccc(Cl)c2)CC1	6.6	-13.1%	1.0%	/	/	?
COc1ccc(S(=O)(=O)c2ccccc2)cc1NC(=O)c1c(F)cccc1F	69.2	-25.7%	-22.7%	/	/	20.1%
CC(C)C(NS(=O)(=O)c1ccccc1)C(=O)OCC(=O)NNC(=O)c1ccccc1 (stereo unspecified)	7.9	20.0%	-1.1%	-14.7%	-13.3%	11.1%
CCOC(=O)C1(Cc2ccc(Cl)cc2)CCN(C(=O)c2sc(C)nc2C)CC1	-76.4*	11.2µM*	0.0%	/	/	31.6µM*
COc1cccc(C(=O)Nc2nc(-c3nnn(-c4ccccc4C(F)(F)F)c3C)ns2)c1	-76.0*	/	-3.8%	-24.5%	-22.2%	-10.9%
Cc1ccc(C)c(C(=O)CSc2n[nH]c(C)n2)c1	-32.6	4.2%	-28.6%	/	/	4.7%
COc1ccc(CNC(=O)O[C@H]2Cn3c(=O)ccc(=O)n3[C@@H]3CN(S(=O)(=O)c4ccc(C)cc4)C[C@]23O)cc1OC	-33.2	/	/	-25.5%	-22.1%	?
CCN1C(=O)[C@H]2[C@@H](c3ccc(-c4ccc(Cl)c(Cl)c4)cc3)N[C@@](C)(C(=O)OC)[C@H]2C1=O	-7.8	2.1%	?	?	?	?
SMILES	HCMV antiviral	HCV inhibitor	Sm TGR inh	Vaccinia Venus	Vaccinia mCherry	FMDV antiviral
CC(C)c1nc(CNC(=O)C2CCC(=O)N(CCc3ccc(Cl)cc3)C2)no1 (stereo unspecified)	57.6	-21.0%	-6.9%	-14.8%	-1.7%	-7.2%
CC(C)CC1(C)NC(=O)N(Cc2cc([N+](=O)[O-])cc3c2OCOC3)C1=O (stereo unspecified)	-22.3	-29.8%	2.8%	-5.4%	i	-22.5%
CCCSc1ccc(C(=O)Nc2ccc(F)cc2F)cn1	-62.2*	-13.3%	1.0%	-26.2%	i	17.8%
Cc1ccc(C(=O)N/C(=C/c2ccco2)C(=O)Nc2cccc(C)c2)cc1	33.4	?	?	-7.0%	-13.6%	/
CC(C)[n+]1ccn(C2=C([O-])c3ccccc3C(=O)/C2=N\S(=O)(=O)c2ccccc2)c1	-87.4*	?	44.7µM*	?	?	?
Cc1ccc(SCC(=O)NC2CCS(=O)(=O)C2)cc1 (stereo unspecified)	-64.7*	-3.4%	-28.3%	-1.9%	i	-2.3%
COc1cc(CN2CCN(c3cc(C)ccc3C)CC2)ccc1O	-72.8*	?	-15.8%	/	/	-29.4%
Cc1ccc(N2C(=O)CC(Sc3nc4ccccc4o3)C2=O)cc1Cl (stereo unspecified)	31.2	10.7%	12.6µM*	/	/	-9.2%
COc1ccc(C2NC(=O)NC(O)(C(F)(F)F)C2C(=O)c2ccc(F)cc2)cc1 (stereo unspecified)	9.3	-0.6%	44.7µM*	-17.9%	-22.3%	-8.5%
COc1ccc(Nc2cc(C)c3cc(NC(=O)COc4cccc(C)c4)ccc3n2)cc1	-39.2	/	5.9%	?	?	35.5µM*
COc1cccc(C(O)c2nc(-c3ccc4ccccc4c3)cs2)c1 (stereo unspecified)	22.9	/	/	-4.2%	i	22.2%
COc1ccc(S(=O)(=O)N2CCCCC2c2cc(C(=O)NCc3ccccc3)no2)cc1 (stereo unspecified)	-61.5*	/	/	-5.6%	i	1.3%
Cc1c(C)c2ccc(OCC(=O)N[C@@H](Cc3c[nH]c4ccccc34)C(=O)O)cc2oc1=O	19.2	6.5%	9.4%	7.7%	1.4%	-24.1%
Cc1ccc(NC(=O)Cn2c(CCC(=O)O)ccc2-c2cccs2)cc1Cl	-34.1	24.8%	25.1µM*	-11.9%	-7.2%	-4.3%
COc1ccc(C(=O)NC(NC(=O)c2ccc(OC)cc2)c2ccccc2F)cc1	-36.8	-21.9%	/	-19.8%	i	-10.5%
Cn1nc(C(F)(F)F)c(-c2ccc(Br)cc2)c1NC(=O)Nc1ccc(F)cc1F	-92.3*	?	9.8%	?	-4.8%	-25.2%
COc1ccc(NC(=O)CC2Sc3ncnn3C2=O)cc1 (stereo unspecified)	11.4	5.8%	0.631µM*	-0.8%	-5.7%	-15.8%
COc1cccc(NC(=O)COC(=O)CNC(=O)C2CCCCC2)c1	-5.7	7.0%	-5.8%	/	/	0.1%
COc1ccc(CC2(CO)CCN(CC3=CC[C@H]4C[C@@H]3C4(C)C)CC2)cc1	38.4	-10.3%	1.2%	/	/	-22.5%
Cc1cc(N/C=C/C(=O)c2cccs2)ccc1F	-101.2*	-10.7%	-6.0%	/	/	21.9%

Screening data (PubChem)
